Data from ChEMBL document CHEMBL3988442, “University of Dundee, Small-Polar-MMV Screening Library” (2021).

target: T1, Aspartate--tRNA(Asp/Asn) ligase (Mycobacterium tuberculosis (strain ATCC 25618 / H37Rv)) (UniProt P9WFW3); assay: Assay for Asp RNA synthetase-1 from Mycobacterium tuberculosis; assay type: functional; design: scale not given: direction of the effect not stated beside the values; details: 30 µM; also: in the data most compounds retested in dose-response had high values
T1 sequence (whole entry): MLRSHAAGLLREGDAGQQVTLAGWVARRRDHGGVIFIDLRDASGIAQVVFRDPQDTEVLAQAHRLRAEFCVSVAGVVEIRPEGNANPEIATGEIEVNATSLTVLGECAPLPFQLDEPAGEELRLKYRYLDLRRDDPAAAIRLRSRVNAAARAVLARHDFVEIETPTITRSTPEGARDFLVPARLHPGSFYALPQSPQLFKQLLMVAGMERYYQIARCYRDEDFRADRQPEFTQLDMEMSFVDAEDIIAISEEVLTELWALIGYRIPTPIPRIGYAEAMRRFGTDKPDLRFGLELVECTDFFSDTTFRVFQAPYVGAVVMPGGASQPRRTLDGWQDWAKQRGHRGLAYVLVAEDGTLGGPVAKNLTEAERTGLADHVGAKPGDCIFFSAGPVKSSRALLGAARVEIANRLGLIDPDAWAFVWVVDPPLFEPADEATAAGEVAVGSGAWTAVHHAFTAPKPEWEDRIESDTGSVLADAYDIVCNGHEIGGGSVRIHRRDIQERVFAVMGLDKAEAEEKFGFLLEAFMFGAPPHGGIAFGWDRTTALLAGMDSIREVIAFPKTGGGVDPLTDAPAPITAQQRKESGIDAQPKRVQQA

SMILES | Percent Effect [%]
COc1ccc(CNCC2CCN(CC(C)O)CC2)c2ccccc12 (stereo not given) | -5.41
Cc1cc(C)n2cc(CN3CCCC3Cn3nc(C)nc3C)nc2n1 (stereo not given) | -2.84
O=C(NCCNc1ccc(C(F)(F)F)cn1)c1ccc(Br)cc1F | -0.778
CCOC(=O)[C@]12CCCN(Cc3ccco3)C[C@H]1CN(CCN(C)C)C2 | 4.07
Cc1ccc(-n2nnc(C(=O)Nc3cc(C)nn3C)c2C2CC2)cc1 | -2.8
O=C(CCc1cc2n(n1)CCCN(Cc1ccccc1F)C2)NC1CC1 | -1.95
CC(=O)N(Cc1ncc(C(C)C)o1)C1CCN(Cc2nccn2C)C1 (stereo not given) | 3.99
CC(C)c1nnc2n1CCN(C(=O)CN1CCc3sccc3C1)C2 | -0.1
CN(Cc1ccc(C#N)cc1)Cc1noc(C(C)(C)C)n1 | -2.67
CCc1cnc2c(c1NCc1ccncc1)c(=O)n(C)c(=O)n2C | -0.949
O=C(c1ccc2c(c1)OCO2)N1CCCSCC1CN1CCCC1 (stereo not given) | -0.0437
CCNC(=O)N1CCCC(c2noc(CC)n2)C1 (stereo not given) | -2.74
Cc1ccc(NS(=O)(=O)CC2=NC(=O)n3cccc3C2=O)cc1 | -1.02
NC(=O)c1ccc(N2CCCCC2)c(NC(=O)c2cc(Br)ccc2F)c1 | 11
CN(Cc1nc(N)c2ccccc2n1)C1CCCN(c2cccnn2)C1 (stereo not given) | -4.22
CCOC1CCCN(C(=O)c2cnc3c(cnn3C3CCCC3)c2)C1 (stereo not given) | 2.51
CCN(CC)C(=O)CCNc1cncc(-n2nc(C)cc2C)n1 | 1.51
COc1ccc(OCCCNC(=O)NCc2csc(C)n2)cc1 | -1.75
Cn1cnnc1S(=O)(=O)C1CCN(S(=O)(=O)c2ccc(F)c(Cl)c2)CC1 | 2.04
CN1CC(=O)N(c2cccc(F)c2)CC12CCN(Cc1cccnc1)C2 (stereo not given) | 2.03

SMILES | Percent Effect [%]
CCCS(=O)(=O)c1ncc(CN2CCC(CO)CC2)n1CC1CCCO1 (stereo not given) | -5.1
Cc1nccn1-c1cc(CNC(=O)C(C)(C)C)ccn1 | 10.6
COc1ccccc1CN1CC[C@]2(C[C@H](OC)CO2)C1 | -1.25
CN(Cc1ccccc1)C(=O)c1nc(S(C)(=O)=O)n2ccccc12 | -4.08
CCN1CCC2(C=C(C(=O)NC3CC3)c3ccccc32)CC1 | -0.796
CCCn1ncc(CN2C[C@@H]3CCCN3C[C@@H]2CCSC)c1C | -1.92
Cc1ccccc1C1(CNC(=O)NCCc2nnc3n2CCC3)CC1 | -1.38
FC(F)(F)Cc1noc(CN2CCCC2c2noc(C3CC3)n2)n1 (stereo not given) | 8.91
CCN1CCN(S(=O)(=O)c2cc(C)c(Cl)cc2Cl)CC1 | -2.59
Cc1cc(C)c(OCC(=O)NS(=O)(=O)c2cccnc2)c(C)c1 | -4.5
COc1cc(CCC(=O)NC2CC2)ccc1OCC(F)(F)F | 1.01
CNC(=O)c1nc2c(s1)CCN(C(=O)c1cccnc1)CC2 | 2.01
CNC(=O)CS(=O)(=O)C1CCN(S(=O)(=O)c2c(F)cccc2F)CC1 | -1.03
N#Cc1ncn(CC(=O)Nc2cc(Cl)ccc2F)n1 | 9.55
CC(C)CNc1nc(C(=O)/N=c2\[nH]nc(C(C)(C)C)s2)cs1 | -0.96
Cc1ncc(CNC(=O)Nc2cc(C(F)(F)F)c[nH]c2=O)s1 | 2.67
O=C(Cc1cccnc1)N1CCC2(CC1)CCN(C1CCOCC1)C2 | 1.28
COc1ncccc1CNc1cc(N2CCCC2CO)ncn1 (stereo not given) | -0.88
COc1ccc(-n2ncc(C(=O)NCC3COC(C)(C)O3)c2N)cc1 (stereo not given) | -2.49
Cc1cccc(C(=O)N2CCCN(Cc3cnn(C)c3)CC2)n1 | -3.08

target: Shiga toxin 2 (Escherichia coli O157:H7) (UniProt P09385+P09386); assay: E. coli 0.157:H7 Shiga Toxin SOP - stx2 screening assay; assay type: functional; design: scale not given: direction of the effect not stated beside the values; details: 30 µM

SMILES | Percent Effect [%]
COc1ccc(CNCC2CCN(CC(C)O)CC2)c2ccccc12 (stereo not given) | -33.8
Cc1cc(C)n2cc(CN3CCCC3Cn3nc(C)nc3C)nc2n1 (stereo not given) | 5.36
O=C(NCCNc1ccc(C(F)(F)F)cn1)c1ccc(Br)cc1F | 38.5
CCOC(=O)[C@]12CCCN(Cc3ccco3)C[C@H]1CN(CCN(C)C)C2 | -6.83
Cc1ccc(-n2nnc(C(=O)Nc3cc(C)nn3C)c2C2CC2)cc1 | 34.4
O=C(CCc1cc2n(n1)CCCN(Cc1ccccc1F)C2)NC1CC1 | -4.17
CC(=O)N(Cc1ncc(C(C)C)o1)C1CCN(Cc2nccn2C)C1 (stereo not given) | 17.4
CC(C)c1nnc2n1CCN(C(=O)CN1CCc3sccc3C1)C2 | -16.2
CN(Cc1ccc(C#N)cc1)Cc1noc(C(C)(C)C)n1 | -19
CCc1cnc2c(c1NCc1ccncc1)c(=O)n(C)c(=O)n2C | -7.71
O=C(c1ccc2c(c1)OCO2)N1CCCSCC1CN1CCCC1 (stereo not given) | -5.02
CCNC(=O)N1CCCC(c2noc(CC)n2)C1 (stereo not given) | 17.9
Cc1ccc(NS(=O)(=O)CC2=NC(=O)n3cccc3C2=O)cc1 | -73.8
NC(=O)c1ccc(N2CCCCC2)c(NC(=O)c2cc(Br)ccc2F)c1 | -50.5
CN(Cc1nc(N)c2ccccc2n1)C1CCCN(c2cccnn2)C1 (stereo not given) | -28.7
CCOC1CCCN(C(=O)c2cnc3c(cnn3C3CCCC3)c2)C1 (stereo not given) | 15.6
CCN(CC)C(=O)CCNc1cncc(-n2nc(C)cc2C)n1 | -34.2
COc1ccc(OCCCNC(=O)NCc2csc(C)n2)cc1 | -17
Cn1cnnc1S(=O)(=O)C1CCN(S(=O)(=O)c2ccc(F)c(Cl)c2)CC1 | -2.86
CN1CC(=O)N(c2cccc(F)c2)CC12CCN(Cc1cccnc1)C2 (stereo not given) | -14.7

SMILES | Percent Effect [%]
CCCS(=O)(=O)c1ncc(CN2CCC(CO)CC2)n1CC1CCCO1 (stereo not given) | -15.9
Cc1nccn1-c1cc(CNC(=O)C(C)(C)C)ccn1 | -3.04
COc1ccccc1CN1CC[C@]2(C[C@H](OC)CO2)C1 | -21.1
CN(Cc1ccccc1)C(=O)c1nc(S(C)(=O)=O)n2ccccc12 | 20.9
CCN1CCC2(C=C(C(=O)NC3CC3)c3ccccc32)CC1 | 1.55
CCCn1ncc(CN2C[C@@H]3CCCN3C[C@@H]2CCSC)c1C | -13.3
Cc1ccccc1C1(CNC(=O)NCCc2nnc3n2CCC3)CC1 | -0.461
FC(F)(F)Cc1noc(CN2CCCC2c2noc(C3CC3)n2)n1 (stereo not given) | 16.4
CCN1CCN(S(=O)(=O)c2cc(C)c(Cl)cc2Cl)CC1 | -47.6
Cc1cc(C)c(OCC(=O)NS(=O)(=O)c2cccnc2)c(C)c1 | -1.8
COc1cc(CCC(=O)NC2CC2)ccc1OCC(F)(F)F | 30.2
CNC(=O)c1nc2c(s1)CCN(C(=O)c1cccnc1)CC2 | -18.2
CNC(=O)CS(=O)(=O)C1CCN(S(=O)(=O)c2c(F)cccc2F)CC1 | -5.55
N#Cc1ncn(CC(=O)Nc2cc(Cl)ccc2F)n1 | -46.7
CC(C)CNc1nc(C(=O)/N=c2\[nH]nc(C(C)(C)C)s2)cs1 | -23.9
Cc1ncc(CNC(=O)Nc2cc(C(F)(F)F)c[nH]c2=O)s1 | -19.6
O=C(Cc1cccnc1)N1CCC2(CC1)CCN(C1CCOCC1)C2 | -40.8
COc1ncccc1CNc1cc(N2CCCC2CO)ncn1 (stereo not given) | -26.2
COc1ccc(-n2ncc(C(=O)NCC3COC(C)(C)O3)c2N)cc1 (stereo not given) | 7.2
Cc1cccc(C(=O)N2CCCN(Cc3cnn(C)c3)CC2)n1 | -31.1
